Only a selection was taken, and hits are over-represented in it overall.
TTR transcr act – TTR transcription activators in neuroblastoma reporter cells, primary screen, cell-based, luminescence, SH-SY5Y, TTR promoter Gaussia luciferase; 100% = recombinant luciferase protein wells; activation, % at 16.7 µM; 1.3% of 92,000 active;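 active = activation above the mean of all tested compounds plus 3 SD, cut at about 9.5% in these data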;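 note: cells exposed to compounds for one day before reading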
HuH7 TTR inh – TTR promoter reporter inhibitors in hepatoma cells, counter-screen for TTR transcription activator project, cell-based, luminescence, HuH7 hepatoma; shares compounds with TTR transcr act; 4% of 1,100 active; HuH7 TTR promoter-Gaussia luciferase reporter; AID 1117279, 2014; inhibition, % at 16.7 µM;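 active = average inhibition above the solvent-only control wells' mean plus 3 SD, cut at about 15% in these data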;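 note: inhibitors lower well luminescence so higher value means more inhibition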
TTR up confirm – TTR transcription activators, retest, confirmation, cell-based, luminescence, SH-SY5Y, triplicate. shares compounds with TTR transcr act. 1,100 tested, under 10 active. SHSY5Y TTR promoter Gaussia luciferase; 100% = purified Lucia enzyme wells, no cells. AID 1117280, 2014. activation, % at 16.7 µM;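 active = mean activation above a set limit taken from the earlier primary screen, cut at about 11% in these data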
A number is an active result; i = inactive.

SMILES	TTR transcr act	others
CC(=O)c1c(C)[nH]c(C(=O)Nc2ccccc2C)c1C	i
COc1ccccc1N1C(=O)[C@@H]2C(C(=O)CN3C(=O)c4ccccc4C3=O)=NN[C@@H]2C1=O	i
COc1ccc2c(c1)C[C@@H](CON1C(C)(C)CCCC1(C)C)N2S(=O)(=O)c1ccc(C)cc1	i
Cc1nc(SCC(N)=O)[nH]c(=O)c1C	i
CCOC(OCC)P(=O)(CNC(c1ccccc1)(c1ccccc1)c1ccccc1)OCC (stereo not given)	i
Cc1ccc2c(c1)C1CS(=O)(=O)N(Cc3ccccc3)C(=O)N1C2 (stereo not given)	i
CCC[C@H]1[C@@H](N)CC[C@@]23CCCN2C(=O)CCC[C@@H]13	i
CCOC(=O)[C@@]12CCC3=C1N(CCC3)C(=O)[C@H](CC(=O)NCC13CC4CC(CC(C4)C1)C3)C2	i
CC1CC1C(=O)OCC(=O)Nc1cccc([N+](=O)[O-])c1 (stereo not given)	12.2	HuH7 TTR inh=i;TTR up confirm=i
C=CCc1ccc(OCCn2cccc2C=O)c(OC)c1	i
CCCC1CCC2(CC1)CCC2OC(=S)NCc1ccc(Cl)cc1 (stereo not given)	i
COc1ccccc1C(=O)NC(=O)CSc1cccc[n+]1[O-]	i
COc1cc(/C=C2/C(=N)N3OC(C)=CC3=NC2=O)ccc1OCCOc1ccc(C)cc1	i
CC(=O)c1ccc([C@H](O)[C@@H](C(=O)N(C)c2ccccc2)C2CC2)cc1	i
O=C(Cc1ccc(F)cc1)N1CCC(CC2CC(c3cccc(Br)c3)=NO2)(C(=O)NCC2CCCCC2)CC1 (stereo not given)	i
CC(C)C[C@H](NC(=O)N1CC(=O)Nc2ccccc21)C(=O)N[C@H](Cc1c[nH]c2ccccc12)C(=O)O	i
COCCN=C1S/C(=C\c2cc(C)n(-c3ccc(F)cc3F)c2C)C(=O)N1C	i
CC(=O)c1ccc(OCC(O)CNCc2ccc3c(c2)OCO3)cc1 (stereo not given)	i
COc1ccc(/C=C(/C#N)C(=O)Nc2cc(C)ccc2C)cc1C(=O)O	i
COc1ccc(CN(C)CC(=O)NC(=O)Nc2ccccc2F)cc1	11	HuH7 TTR inh=i;TTR up confirm=i
O=C(CCC(=O)c1cccs1)NNC(=O)c1cc(Cl)ccc1Cl	i
O=S(=O)(c1ccccc1)C1CC1(c1ccccc1)c1ccccc1 (stereo not given)	13.6	HuH7 TTR inh=i;TTR up confirm=i
COC(C(=O)NC1CC1)c1ccccc1 (stereo not given)	i
Cc1ccccc1C1CCC2(CC1)CCN(CC[C@@H](O)c1ccccc1)C2=O (stereo not given in full)	i
O=C1CCCc2c1cc(C(=O)O)c(=O)n2-c1ccccc1	i
SMILES	TTR transcr act	others
CC(O)(c1ccccc1)c1nc(-c2cccc(C(=O)O)c2)cs1 (stereo not given)	i
CCC(=O)Nc1cc(Cl)ccc1N1CCN(C(=O)CC)CC1	12.0	HuH7 TTR inh=i;TTR up confirm=i
N#Cc1cccc(Cn2ccc3ccc(-c4ccc5ccn(Cc6cccc(C#N)c6)c5c4)cc32)c1	i
O=C(CSc1nc2ccccc2n1-c1ccccc1)NCC1CCCO1 (stereo not given)	i
C=CCN1C(=O)[C@H](CC(=O)N2CCN(C(=O)C3CC3)CC2)[C@@]2(C(=O)OCC)CCCC=C12	i
COc1cc2ncnc(NCc3ccccc3)c2cc1OC	i
C[C@@H]1CCN(C2CC2)S(=O)(=O)c2c(cccc2N2CCC[C@@H]2CO)O1	i
COC(=O)[C@]12C[C@H](CC(=O)NCc3ccc(C)o3)C(=O)N(Cc3cccc4ccccc34)C1=C[C@H](C(C)C)O[C@@H]2C1CC1	i
O=C1N(c2ccccc2)CC2CC(c3ccccc3)N3CCCC123 (stereo not given)	i
O=C1C(C23CC4CC(CC(C4)C2)C3)C(=O)N(c2ccccc2)N1c1ccccc1	51	HuH7 TTR inh=i;TTR up confirm=i
Cc1cc(NC(=O)CSCC(=O)OCc2nnc(-c3ccc(F)cc3)o2)no1	i
CCc1ccccc1NC(=O)C1CCCN(c2ncccn2)C1 (stereo not given)	12.1	HuH7 TTR inh=i;TTR up confirm=i
On1c(-c2ccccc2)nc2ccccc21	11.4	HuH7 TTR inh=i;TTR up confirm=i
COc1ccc(NC(=O)C(F)(OC)C(F)(F)F)c(OC)c1 (stereo not given)	14	HuH7 TTR inh=i;TTR up confirm=i
COC(=O)[C@]12C[C@H](CC(=O)NCCCN3CCCC3=O)C(=O)N(Cc3cccc4ccccc34)C1=C[C@H](C(C)C)O[C@@H]2C1CC1	i
Cc1ccccc1NC(=O)[C@@H]1CCCN1S(=O)(=O)c1cccc2cccnc12	i
COC(=O)[C@]12C[C@H](CC(=O)NCc3ccc(OC)c(OC)c3)C(=O)N(Cc3ccc(Cl)cc3Cl)C1=C[C@H](COCc1ccccc1)O[C@@H]2C	i
CCCCN1CCS(=O)(=O)N(Cc2ccc(Cl)cc2)C(C(=O)OC)C1 (stereo not given)	i
O=C(OCc1cn(Cc2cccc(F)c2F)nn1)N1CCCC1	i
COC(=O)C1=C(C(=O)OC)[C@@]2([C@@H](Cc3ccc(C)cc3)Nc3ccccc3)C=C[C@@H]1O2	i
CCN(C(=S)Nc1ccc(C(C)=O)cc1)C1CCCCC1	32.2	HuH7 TTR inh=i;TTR up confirm=i
CCCC1CCC2(CC1)CCC2OC(=S)Nc1ccc(Cl)cc1 (stereo not given)	i
O=C(Cc1ccc(Cl)cc1)Nc1cccc(-c2nnc(-c3ccco3)o2)c1	i
Cc1ccc(F)cc1NC(=O)c1cccc2nccnc12	i
O=S(=O)(NCCC1CC1(Cl)Cl)c1ccccc1 (stereo not given)	i
SMILES	TTR transcr act	others
COc1ccc2[nH]c3c(Cl)ncnc3c2c1	16	HuH7 TTR inh=19;TTR up confirm=i
CN(C)c1ccc(C(=O)NC2CCCCN(Cc3ccc(Cl)cc3)C2=O)cc1 (stereo not given)	i
O=C(Cc1ccc(NC(=O)C2CCCN(C(=O)c3ccccc3)C2)cc1)Nc1cccc(C(=O)N2CCCC2)c1 (stereo not given)	i
COC(=O)c1ccc(Cn2ccc3ccc(-c4ccc5ccn(C(=O)c6ccccc6)c5c4)cc32)cc1	i
COc1ccc(N(CC(=O)Nc2c(C)n(C)n(-c3ccccc3)c2=O)S(=O)(=O)c2ccc(F)cc2)cc1	i
CC(=O)Nc1sc2c(c1-c1nc(-c3ccccc3)cs1)CCN(C(C)C)C2	i
O=C(CN1C(=O)C(=O)N(Cc2ccco2)C1=O)c1c[nH]c2ccccc12	11	HuH7 TTR inh=i;TTR up confirm=i
O=C(CC(=O)c1ccccc1)Nc1cc([N+](=O)[O-])ccc1Cl	i
CCC(=O)Nc1ccc(NC(=O)CSc2nnc(-c3ccco3)n2C)cc1	i
O=C1CCC(CNc2ccccc2)N1c1ccccc1 (stereo not given)	i
COc1ccc(NC(=O)Cn2nnc(C(=O)NCc3cccs3)c2N)c(OC)c1	i
CC(C)(C)c1ccc(CNc2nc(-c3ccccn3)nnc2-c2ccccc2)cc1	i
C[C@H]1CCCN1c1cccc2c1S(=O)(=O)N(C1CC1)CCCO2	i
O=C(Cn1cnc2ccccc2c1=O)c1c[nH]c2ccccc12	i
CC(C)c1nc(C(N)=O)c2[nH]c(=O)n(-c3ccc(F)cc3)c2n1	9.8	HuH7 TTR inh=i;TTR up confirm=i
CCOC(=O)[C@H]1[C@H]2COc3ccc(Cl)cc3[C@@H]2N2C(=O)c3cc(Br)ccc3NC(=O)[C@@]12C	15.9	HuH7 TTR inh=i;TTR up confirm=i
O=S1(=O)[C@H]2C[C@@H]3C=C[C@@]2(CN1Cc1ccc(Cl)cc1)O3	17	HuH7 TTR inh=i;TTR up confirm=i
COc1ccc(Nc2nc(Cl)nc(Nc3ccc(OC)cc3)n2)cc1	i
COC(=O)[C@]12C[C@H](CC(=O)NCc3ccccc3)C(=O)N(Cc3ccc4c(c3)OCO4)C1=C[C@H](C(C)C)O[C@@H]2C1CC1	i
CCCC1CCC2(CC1)CCC2OC(=S)Nc1ccccc1Br (stereo not given)	i
O=C(NCc1ccccc1)c1ccc(CO)cc1	i
CCOc1ccc(NC(=O)Cn2nnc(C(=O)NCc3cccs3)c2N)cc1	20.8	HuH7 TTR inh=i;TTR up confirm=i
CCOC(=O)NC(CC(=O)O)c1ccc(OC)c(OC)c1 (stereo not given)	9.7	HuH7 TTR inh=i;TTR up confirm=i
C/C(=N/NS(=O)(=O)c1ccc(Cl)cc1)c1ccncc1	i

High-throughput results as filed in PubChem.
